Measurements taken from PubChem BioAssay.
Activity calls are given as the source filed them.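 The calls were made as follows: active = thallium flux through the channel raised or lowered by more than 3 SD from vehicle-only wells, actives on both sides; inactive = the rest.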

Columns and labels:
Test in all cases: BK channel mutant inhibitors and activators – cell-based, U2OS BacMam, thallium flux, beta subunits, selectivity assay, profiling panel (AID 1259406);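 also: initial slope of Thallos dye fluorescence rise after thallium is added; log ratio against the mean of 0.3% DMSO vehicle wells on the same plate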
F380Y/beta2Delta = settings: U2OS BacMam BK variants, at 30 µM
F380Y/beta4 = settings: U2OS BacMam BK variants, at 30 µM
[1] = target: Calcium-activated potassium channel subunit alpha-1 (Homo sapiens) + Leucine-rich repeat-containing protein 26 (Homo sapiens) (UniProt Q12791+Q2I0M4); settings: U2OS BacMam BK variants, F380Y/Slo1WT/gamma1, at 30 µM
Chain of Calcium-activated potassium channel subunit alpha-1 (Homo sapiens) + Leucine-rich repeat-containing protein 26 (Homo sapiens) (Q2I0M4 whole entry, looked up, one chain of several): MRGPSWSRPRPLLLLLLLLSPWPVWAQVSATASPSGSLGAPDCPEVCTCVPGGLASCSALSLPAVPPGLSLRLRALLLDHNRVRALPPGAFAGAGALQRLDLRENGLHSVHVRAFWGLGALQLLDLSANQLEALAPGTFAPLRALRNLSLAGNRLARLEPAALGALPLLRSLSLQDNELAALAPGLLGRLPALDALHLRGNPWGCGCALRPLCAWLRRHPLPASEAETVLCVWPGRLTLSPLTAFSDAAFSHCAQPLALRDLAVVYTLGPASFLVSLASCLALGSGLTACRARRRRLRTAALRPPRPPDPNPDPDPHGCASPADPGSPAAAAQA

R275C = settings: U2OS BacMam BK variants, at 30 µM
R275C/beta1 = settings: U2OS BacMam BK variants, at 30 µM
R275C/beta2Delta = settings: U2OS BacMam BK variants, at 30 µM
R275C/beta4 = settings: U2OS BacMam BK variants, at 30 µM
R275C/Slo1WT/beta2 = settings: U2OS BacMam BK variants, at 30 µM

Measured: log fold change Tl+ flux

COC1=C(OC)C(=O)C(CCCCCCCCCCO)=C(C)C1=O
active: F380Y/beta2Delta -0.557 | F380Y/beta4 -0.388 | [1] -0.413 | R275C -0.199 | R275C/beta2Delta -0.151 | R275C/beta4 -0.0932
inactive: R275C/beta1 -0.0599 | R275C/Slo1WT/beta2 -0.0534

N#Cc1ccc(C(c2ccc(C#N)cc2)n2cncn2)cc1
inactive: F380Y/beta2Delta 0.0563 | F380Y/beta4 0.0185 | [1] 0.0131 | R275C -0.0506 | R275C/beta1 -0.0148 | R275C/beta2Delta -0.0137 | R275C/beta4 -0.0251 | R275C/Slo1WT/beta2 0.00776

Nc1nc(N)nc(-c2cc(Cl)ccc2Cl)n1
inactive: F380Y/beta2Delta -0.0416 | F380Y/beta4 -0.00342 | [1] -0.0223 | R275C -0.0835 | R275C/beta1 -0.0137 | R275C/beta2Delta -0.0163 | R275C/beta4 -0.0246 | R275C/Slo1WT/beta2 -0.0527

Cc1[nH]cnc1CN1CCc2c(c3ccccc3n2C)C1=O
inactive: F380Y/beta2Delta -0.0209 | F380Y/beta4 -0.0392 | [1] 0.00572 | R275C -0.066 | R275C/beta1 0.0308 | R275C/beta2Delta -0.0141 | R275C/beta4 0.0279 | R275C/Slo1WT/beta2 0.0535

CC(C)c1ccc2oc3nc(N)c(C(=O)O)cc3c(=O)c2c1
inactive: F380Y/beta2Delta 0.00122 | F380Y/beta4 0.0364 | [1] 0.0473 | R275C -0.0223 | R275C/beta1 -0.0119 | R275C/beta2Delta 0.0807 | R275C/beta4 -0.00203 | R275C/Slo1WT/beta2 0.0208

CC(N)C12CC3CC(CC(C3)C1)C2 (stereo not given)
inactive: F380Y/beta2Delta 0.0577 | F380Y/beta4 0.0485 | [1] 0.0164 | R275C 0.0361 | R275C/beta1 -0.0211 | R275C/beta2Delta 0.0568 | R275C/beta4 0.04 | R275C/Slo1WT/beta2 0.0291

COc1ccccc1OCC(O)CN1CCN(CC(=O)Nc2c(C)cccc2C)CC1 (stereo not given)
inactive: F380Y/beta2Delta 0.0304 | F380Y/beta4 -0.01 | [1] -0.0153 | R275C -0.0477 | R275C/beta1 0.0435 | R275C/beta2Delta 0.00123 | R275C/beta4 0.0205 | R275C/Slo1WT/beta2 0.0142

CCC(=O)O[C@]1(C(=O)SCF)[C@H](C)C[C@H]2[C@@H]3C[C@H](F)C4=CC(=O)C=C[C@]4(C)[C@@]3(F)[C@@H](O)C[C@@]21C
inactive: F380Y/beta2Delta 0.0505 | F380Y/beta4 0.0435 | [1] 0.0105 | R275C -0.00436 | R275C/beta1 -0.000971 | R275C/beta2Delta 0.027 | R275C/beta4 0.00493 | R275C/Slo1WT/beta2 0.0478

CN1CCC(=C2c3ccccc3CC(=O)c3sccc32)CC1
inactive: F380Y/beta2Delta 0.00285 | F380Y/beta4 0.0281 | [1] 0.0191 | R275C -0.082 | R275C/beta1 0.0422 | R275C/beta2Delta 0.0873 | R275C/beta4 0.0237 | R275C/Slo1WT/beta2 0.0313

C#C[C@]1(O)CC[C@H]2[C@@H]3[C@H](C)CC4=C(CCC(=O)C4)[C@H]3CC[C@@]21C
active: [1] 0.094 | R275C/beta1 0.155
inactive: F380Y/beta2Delta 0.02 | F380Y/beta4 0.0383 | R275C -0.0625 | R275C/beta2Delta 0.0649 | R275C/beta4 0.0734 | R275C/Slo1WT/beta2 0.0272

O=C(NCCO[N+](=O)[O-])c1cccnc1
inactive: F380Y/beta2Delta -0.00246 | F380Y/beta4 0.013 | [1] 0.000443 | R275C -0.059 | R275C/beta1 -0.0194 | R275C/beta2Delta 0.000208 | R275C/beta4 0.0335 | R275C/Slo1WT/beta2 -0.00283

O=C(CCNNC(=O)c1ccncc1)NCc1ccccc1
inactive: F380Y/beta2Delta -0.0162 | F380Y/beta4 0.0308 | [1] 0.00963 | R275C -0.0947 | R275C/beta1 -0.0338 | R275C/beta2Delta 0.038 | R275C/beta4 0.0195 | R275C/Slo1WT/beta2 0.0406

Nc1ccn([C@H]2CC[C@@H](CO)O2)c(=O)n1
inactive: F380Y/beta2Delta -0.0145 | F380Y/beta4 0.0289 | [1] 0.0157 | R275C -0.0969 | R275C/beta1 -0.00164 | R275C/beta2Delta -0.00877 | R275C/beta4 0.00428 | R275C/Slo1WT/beta2 0.0272

CCN1CCC[C@H]1CNC(=O)c1cc(S(N)(=O)=O)ccc1OC
inactive: F380Y/beta2Delta -0.0214 | F380Y/beta4 -0.00754 | [1] 0.0207 | R275C -0.000435 | R275C/beta1 -0.0215 | R275C/beta2Delta -0.02 | R275C/beta4 0.0473 | R275C/Slo1WT/beta2 -0.0273

Nc1nc2c(ncn2COC(CO)CO)c(=O)[nH]1
inactive: F380Y/beta2Delta 0.0461 | F380Y/beta4 0.0377 | [1] -0.00437 | R275C 0.0708 | R275C/beta1 -0.0192 | R275C/beta2Delta 0.0472 | R275C/beta4 -0.0224 | R275C/Slo1WT/beta2 -0.00303

CNS(=O)(=O)Cc1ccc2[nH]cc(CCN(C)C)c2c1
inactive: F380Y/beta2Delta 0.0184 | F380Y/beta4 0.00469 | [1] -0.0149 | R275C 0.0314 | R275C/beta1 -0.0158 | R275C/beta2Delta 0.00098 | R275C/beta4 -0.0449 | R275C/Slo1WT/beta2 0.0327

C[C@]12C[C@H](O)[C@H]3[C@@H](CCC4=CC(=O)CC[C@@]43C)[C@@H]1CC[C@@H]2C(=O)CO
inactive: F380Y/beta2Delta -0.00742 | F380Y/beta4 0.0166 | [1] 0.0373 | R275C -0.04 | R275C/beta1 0.00127 | R275C/beta2Delta 0.0285 | R275C/beta4 0.0631 | R275C/Slo1WT/beta2 0.00421

CCN1CC(CCN2CCOCC2)C(c2ccccc2)(c2ccccc2)C1=O (stereo not given)
inactive: F380Y/beta2Delta -0.000818 | F380Y/beta4 0.03 | [1] -0.0552 | R275C -0.0141 | R275C/beta1 -0.00917 | R275C/beta2Delta 0.0055 | R275C/beta4 0.000738 | R275C/Slo1WT/beta2 -0.0334

CC(C)(C(=O)c1cccnc1)c1cccnc1
inactive: F380Y/beta2Delta -0.0492 | F380Y/beta4 -0.00737 | [1] -0.0176 | R275C -0.0634 | R275C/beta1 0.0377 | R275C/beta2Delta -0.0241 | R275C/beta4 0.0328 | R275C/Slo1WT/beta2 0.0667

Nc1[nH]c(=O)ncc1F
inactive: F380Y/beta2Delta 0.0238 | F380Y/beta4 0.00948 | [1] 0.00877 | R275C 0.0013 | R275C/beta1 -0.0522 | R275C/beta2Delta 0.00516 | R275C/beta4 -0.00411 | R275C/Slo1WT/beta2 -0.0674

CC(=O)NS(=O)(=O)c1ccc(N)cc1
inactive: F380Y/beta2Delta 0.0558 | F380Y/beta4 0.0262 | [1] -0.0364 | R275C 0.0168 | R275C/beta1 -0.00538 | R275C/beta2Delta -0.00501 | R275C/beta4 -0.00232 | R275C/Slo1WT/beta2 0.00853

COc1cc2c(cc1OC)C(=O)C(CC1CCN(Cc3ccccc3)CC1)C2 (stereo not given)
inactive: F380Y/beta2Delta 0.0718 | F380Y/beta4 0.0262 | [1] -0.0241 | R275C -0.0742 | R275C/beta1 0.0129 | R275C/beta2Delta -0.0194 | R275C/beta4 0.00155 | R275C/Slo1WT/beta2 0.0243

COc1ccc(C(=O)NCc2ccc(OCCN(C)C)cc2)cc1OC
inactive: F380Y/beta2Delta -0.0465 | F380Y/beta4 -0.0244 | R275C -0.0872 | R275C/beta1 -0.00904 | R275C/beta2Delta -0.0505 | R275C/beta4 0.0059 | R275C/Slo1WT/beta2 0.00939
active: [1] -0.0979

CCCOc1ccc(C(=O)OCCN(CC)CC)cc1N
inactive: F380Y/beta2Delta 0.0489 | F380Y/beta4 0.0262 | [1] 0.00339 | R275C 0.0442 | R275C/beta1 -0.0232 | R275C/beta2Delta 0.0224 | R275C/beta4 0.00943 | R275C/Slo1WT/beta2 -0.0584

Cc1ncc([N+](=O)[O-])n1CC(O)CCl (stereo not given)
inactive: F380Y/beta2Delta -0.0158 | F380Y/beta4 -0.0171 | [1] -0.013 | R275C 0.00346 | R275C/beta1 -0.0317 | R275C/beta2Delta -0.0154 | R275C/beta4 -0.0435 | R275C/Slo1WT/beta2 -0.016

OCc1cccnc1
inactive: F380Y/beta2Delta 0.033 | F380Y/beta4 0.017 | [1] -0.0204 | R275C -0.0301 | R275C/beta1 -0.00726 | R275C/beta2Delta -0.015 | R275C/beta4 -0.00528 | R275C/Slo1WT/beta2 0.0162

CC(C)[C@H](N)C(=O)OCCOCn1cnc2c(=O)[nH]c(N)nc21
inactive: F380Y/beta2Delta -0.00659 | F380Y/beta4 -0.0146 | [1] 0.0174 | R275C -0.11 | R275C/beta1 0.0176 | R275C/beta2Delta 0.0029 | R275C/beta4 0.0146 | R275C/Slo1WT/beta2 -0.011

COC(=O)CCc1ccc(OCC(O)CNC(C)C)cc1 (stereo not given)
inactive: F380Y/beta2Delta 0.0184 | F380Y/beta4 -0.0155 | [1] -0.00535 | R275C -0.0168 | R275C/beta1 0.0198 | R275C/beta2Delta 0.0115 | R275C/beta4 0.0115 | R275C/Slo1WT/beta2 0.0231

CN1CCN(c2c(F)cc3c(=O)c(C(=O)O)cn4c3c2SCC4)CC1
inactive: F380Y/beta2Delta 0.0235 | F380Y/beta4 -0.00383 | [1] 0.0303 | R275C -0.068 | R275C/beta1 0.019 | R275C/beta2Delta 0.0239 | R275C/beta4 0.00729 | R275C/Slo1WT/beta2 -0.0231

COC(=O)C1=C(C)NC(C)=C(C(=O)OC(C)C)C1c1cccc2nonc12 (stereo not given)
active: F380Y/beta4 -0.107
inactive: F380Y/beta2Delta -0.0966 | [1] 0.00177 | R275C -0.0742 | R275C/beta1 -0.015 | R275C/beta2Delta -0.0967 | R275C/beta4 -0.00531 | R275C/Slo1WT/beta2 -0.0356
